According to PubChem BioAssay (NCATS):
Values without a mark were called inactive. Inconclusive results are not listed. Entries that show only a call come without a potency. Calls of active or inactive are those of the source. Calls follow the shape of the dose curve; as a rule, active = well fitted curve in the direction sought with a large enough effect; inconclusive = small, poorly fitted or top-dose-only effect, or another doubt; inactive = no such curve, though single readings can be large; an effect the other way counts as inactive or inconclusive.

Experiments:
[1] = molecular target: Glutathione peroxidase 1 (Homo sapiens) (UniProt P07203); test: Primary qHTS Assay for Inhibitors of Recombinant Selenoprotein Glutathione Peroxidase 1 (GPX1) (AID 1845191); also: nearly all actives have a fitted effect of over 65% in size
How it was run: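 GR-coupled assay: compounds preincubated 30 min at room temperature with GPX1, then reaction started with CHP; final 10 nM GPX1, 1 mM GSH, 0.5 mM CHP, 0.5 mM NADPH, 100 nM GR, 0.01% BSA, pH 7.5 Tris buffer. NADPH fluorescence (340/450 nm) read at 0 and 15 min.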

[2] = molecular target: Phospholipid hydroperoxide glutathione peroxidase GPX4 (Homo sapiens) (UniProt P36969); test: Primary qHTS Assay for Inhibitors of Recombinant Selenoprotein Glutathione Peroxidase 4 (GPX4) (AID 1845192); also: nearly all actives have a fitted effect of over 65% in size; as to activity change, negative = inhibition: series mostly up to about 50 µM
How it was run: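 GR-coupled assay: recombinant GPX4 preincubated 30 min with compound at room temperature; final 200 nM GPX4, 1 mM GSH, 0.5 mM cumene hydroperoxide, 0.5 mM NADPH, 100 nM GR, 0.01% BSA, pH 7.5 Tris. NADPH fluorescence (340/450 nm) read at 0 and 15 min.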

[3] = molecular target: Luciferin 4-monooxygenase (Photinus pyralis) (UniProt P08659); test: Primary firefly luciferase (FLuc) qHTS assay for identification of artifact compounds. (AID 1845220); also: nearly all actives have a fitted effect of over 60% in size; as to activity change, negative = inhibition: series mostly up to about 54 µM
How it was run: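 D-luciferin and ATP (10 uM each, final) in Tris acetate buffer pH 7.6 were incubated with compounds for 15 min at room temperature. The reaction was started with 10 nM Photinus pyralis luciferase and luminescence read after 5 min. Percent inhibition was fitted to a 4-parameter Hill equation.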

[4] = Primary fluorescence-based thiol-reactive (MSTI) qHTS assay for identification of artifact compounds. (AID 1845221); also: nearly all actives have a fitted effect of over 65% in size; also: potency is read from the fitted curve at half-maximal effect;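 as to activity change, negative = thiol reactive: series mostly up to about 54 µM; thiol-reactive compounds lower the probe fluorescence signal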
How it was run: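 Curve-fitted percent inhibition (4-parameter Hill) derived from fluorescence, Ex 525/Em 598 nm, scaled with Acetyl-MSTI and MSTI; 1 h incubation at room temperature.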

[5] = tested on: Nanoluciferase (engineered Oplophorus gracilirostris luciferase); test: Primary Nanoluciferase (NLuc) qHTS assay for identification of artifact compounds. (AID 1845222); also: series mostly up to about 54 µM
How it was run: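 Diluted conditioned medium from NLuc-expressing S16 cells treated with compounds for 15 min at room temperature, then Nano-Glo substrate added; luminescence read after 5 min. Percent inhibition versus no-enzyme and DMSO controls fitted to 4-parameter Hill equation.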

Sequence of Glutathione peroxidase 1 (Homo sapiens) (P07203 whole entry, looked up): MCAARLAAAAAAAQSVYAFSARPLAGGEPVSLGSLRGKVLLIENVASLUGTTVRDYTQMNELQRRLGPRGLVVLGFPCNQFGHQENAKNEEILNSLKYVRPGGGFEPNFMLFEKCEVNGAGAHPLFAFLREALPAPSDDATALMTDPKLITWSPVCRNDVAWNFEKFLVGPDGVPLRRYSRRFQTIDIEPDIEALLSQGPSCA
Sequence of Phospholipid hydroperoxide glutathione peroxidase GPX4 (Homo sapiens) (P36969 whole entry, looked up): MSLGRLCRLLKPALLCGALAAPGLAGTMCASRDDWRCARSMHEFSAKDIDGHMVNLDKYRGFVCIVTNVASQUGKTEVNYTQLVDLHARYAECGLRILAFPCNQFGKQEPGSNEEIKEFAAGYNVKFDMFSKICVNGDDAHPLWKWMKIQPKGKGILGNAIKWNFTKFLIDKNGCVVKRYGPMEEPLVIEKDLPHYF

| SMILES | Potency [1] | Potency [2] | Potency [3] | Potency [4] | Potency [5] | activity change, negative = inhibition [3] | activity change, negative = thiol reactive [4] | activity, negative = inhibition [5] |
| --- | --- | --- | --- | --- | --- | --- | --- | --- |
| CCC(C)(C)C1CCc2c(sc(NC(=O)c3ccc(Br)cc3)c2C#N)C1 (stereo not given) | inactive | inactive | inactive | inactive | inactive |  |  |  |
| CC(C)C1NC(=O)C(CC2(O)c3ccccc3N3C(=O)C(Cc4ccccc4)NC32)NC1=O (stereo not given) | inactive | inactive | inactive | inactive | inactive |  |  |  |
| Cc1ccc(-n2nc(C(C)(C)C)cc2NC(=O)Nc2cc(COc3cccnc3)[nH]n2)cc1 | inactive | inactive | inactive | inactive | inactive |  |  |  |
| O=C(O)CCc1ccc(NCc2cccc3c2CCCN3CCOc2ccccc2)cc1F | inactive | inactive | inactive | 1.5 µM (active) | inactive |  |  |  |
| COc1ccc(-n2c(SCC#N)nc3sc4c(c3c2=O)CCCC4)cc1 | inactive | inactive | inactive | inactive | inactive |  |  |  |
| C/C(=C\CCC1(C)C2CC3C(C2)C31C)C(=O)O (stereo not given) | inactive | inactive | inactive | inactive | inactive |  |  |  |
| C[C@@H]1C(=O)O[C@H](C)[C@H]1C[C@@H](O)[C@](C)(O)[C@H]1CC[C@@]2(O)C3=CC(=O)[C@@H]4C[C@@H](O)[C@@H](O)C[C@]4(C)C3CC[C@]12C (stereo not given in full) | inactive | inactive | inactive | inactive | inactive |  |  |  |
| CC1C2=CC(=O)OC2(O)CC2C1C(O)CC1C(C)(CO)CCCC21C (stereo not given) | inactive | inactive | inactive | inactive | inactive |  |  |  |
| C/C=C/C1OC2=C(C(=O)OC2(C)O)C(O)C1O (stereo not given) | inactive | inactive | inactive | inactive | inactive |  |  |  |
| C[C@H]1CCN2C[C@]34C[C@@]5(C(=O)Nc6c5ccc5c6OC=CC(C)(C)O5)C(C)(C)C3C[C@]12C(=O)N4C (stereo not given in full) | inactive | inactive | inactive | inactive | inactive |  |  |  |
| COC(=O)[C@H](O)[C@H]1C(C)(C)[C@H](OC(C)=O)[C@@]2(O)C(=O)[C@]1(C)C1CC[C@]3(C)C(CC(=O)O[C@H]3c3ccoc3)[C@]13O[C@@H]32 (stereo not given in full) | inactive | inactive | inactive | inactive | inactive |  |  |  |
| Cc1ccccc1-c1cc(N2CCN(C)CC2)ncc1N(C)C(=O)C(C)(C)c1cc(C(F)(F)F)cc(C(F)(F)F)c1 | inactive | inactive | inactive | inactive | inactive |  |  |  |
| NC(=O)NCCCC(NC(=O)Cc1ccccc1)C(=O)O (stereo not given) | inactive | inactive | inactive | inactive | inactive |  |  |  |
| CC(O)C(=O)/C=C/C=C/C(=O)OC1C=C2COC(=O)C2(O)C2(C)CCCC(C)(C)C12 (stereo not given) | inactive | inactive | inactive | inactive | inactive |  |  |  |
| CC(C)(O)C1CC=C(C(=O)OC[C@H]2O[C@@H](Oc3cc(C(=O)O)cc(O)c3O)[C@H](O)[C@@H](O)[C@@H]2O)CC1 (stereo not given in full) | inactive | inactive | inactive | 5.19 µM (active) | inactive |  |  |  |
| CC1OC(OC2CCC3(C)C(CCC4(C)C3C=CC35OCC6(CCC(C)(C)CC63)CCC45C)C2(C)CO)C(OC2OC(CO)C(O)C(O)C2O)C(O)C1OC1OC(CO)C(O)C(O)C1O (stereo not given) | inactive | inactive |  |  |  | 1.11% [at 11.6 µM] | 34% [at 11.5 µM] | 3.75% [at 11.6 µM] |
| C[C@@H](c1ccccc1)N(C(N)=NC#N)c1cccc2ncccc12 | inactive | inactive | inactive | inactive | inactive |  |  |  |
| CC(=O)/C=C/C1C(C)CC(O[C@@H]2O[C@H](CO)[C@@H](O)[C@H](O)[C@H]2O)CC1(C)C (stereo not given in full) | inactive | inactive | inactive | 14.7 µM (active) | inactive |  |  |  |
| Cc1cc(Cn2cnc3c2CC(C(=O)O)N(C(=O)C(c2ccccc2)c2ccccc2)C3)ccc1N(C)C (stereo not given) | inactive | inactive | inactive | inactive | inactive |  |  |  |
| CC1(C)CC(NC(=O)C(=O)Nc2ccc(Cl)cc2)CC(C)(C)N1 | inactive | inactive | inactive | inactive | inactive |  |  |  |
| O=C(NC1CCN(CC(F)(F)F)CC1)c1ccc(-c2cccc(F)c2)nc1 | inactive | inactive | inactive | inactive | inactive |  |  |  |
| C=C1CC[C@@H]2[C@](C)(CO)[C@H](O[C@@H]3O[C@H](CO)[C@@H](O)[C@H](O)[C@H]3O)CC[C@@]2(C)[C@@H]1C/C=C1/C(=O)OC[C@H]1O | inactive | inactive | inactive | 6.53 µM (active) | inactive |  |  |  |
| C=C[C@@]1(C)CCC2=C([C@H]1OC(C)=O)[C@H](OC(C)=O)CC1[C@](C)(C(=O)OC)CC[C@H](OC(C)=O)[C@]21C (stereo not given in full) | inactive | inactive | inactive | inactive | inactive |  |  |  |
